Test [1] in a line: Cytometric Cell-Based qHTS for Inhibitors of the mTORC1 Signaling Pathway in MEF (Tsc2-/-, p53-/-) Cells (AID 2660).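 Further: Tsc2 and p53 null MEFs carrying empty vector with compound for 24 h; percent of cells above a phospho-rpS6 to PI ratio cutoff in each well; series mostly up to about 38 µM.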 A digest of the protocol:
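Cells are plated, treated with compound for 24 hrs at 37 degree Celsius, then fixed, blocked and immunostained for phospho-rpS6 Ser235/236. Propidium iodide counterstain follows. Per-well % positive cells is derived from the PI-normalized phospho-S6 signal.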
(Quantitative high-throughput screening tests each substance at several concentrations.)

Test [2] can be described thus: Cytometry Cell-Based qHTS for Inhibitors of the mTORC1 Signaling Pathway in MEF cells (AID 2668).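 Further: Tsc2-/- p53-/- mouse embryonic fibroblasts stably re-expressing wild-type Tsc2; percent cells positive for phospho-rpS6 Ser235/236 relative to propidium iodide stain; series mostly up to about 38 µM.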 A digest of the protocol:
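Tsc2-/-, p53-/- MEFs re-expressing WT Tsc2; cpd 24 hrs, 37 degree Celsius; PFA fix, Alexa-488 p-rpS6 (Ser235/236) Ab 2 hrs RT, PI counterstain; Acumen 488nm scan; p-S6/PI ratio → % positive cells; PI count = viability.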

The nature of test [3]: Validation screen for small molecules that induce DNA re-replication in MCF 10A normal breast cells (AID 463097). Further: nearly all actives have a fitted effect of over 60% in size. A digest of the protocol: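 Image-based qHTS: normal breast cells are incubated with compound for 48 hr, stained with Hoechst, and scanned for total nuclear fluorescence. Compounds raising the fraction of nuclei with elevated DNA content count as re-replication inducers.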

Test [4] deals with Ubiquitin carboxyl-terminal hydrolase 2 (Homo sapiens) (UniProt O75604). As to the kind of experiment: qHTS Validation Assay for Inhibitors of Ubiquitin-specific Protease USP2a Using CHOP2 as the Reporter (AID 463106). A digest of the protocol:
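10nM USP2 core + cpd, 30min RT; add 25nM Ub-CHOP2/25nM substrate; 60min RT; FI 485/531nm. Buffer Tris pH 8.0, CaCl2, BME, CHAPS. Norm. to NEM = 100% inhibition; time-zero read flags fluorescent artifacts.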

Test [5] has as its target DNA polymerase III PolC-type (Bacillus subtilis (strain 168)) (UniProt P13267). The test is described as follows: qHTS Validation Assay for the Inhibitors of DNA Replication in Gram-Positive Bacteria (AID 485295).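 Further: reconstituted holoenzyme with PolC plus beta clamp SSB and primase; PicoGreen fluorescence of double-stranded DNA made on primed circular M13 template; series mostly up to about 57 µM.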 The method in brief: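 First, compound is mixed with the reconstituted replication complex and held at room temperature. Next, circular single-stranded M13Gori with nucleotides starts synthesis. Finally, PicoGreen in EDTA halts the reaction and stains double-stranded product for fluorescence reading.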

Test [6] concerns the target Tumor susceptibility gene 101 protein (Homo sapiens) (UniProt Q99816). The test is described as follows: qHTS Validation Assay for Iinhibitors of HIV-1 Budding by Blocking the Interaction of PTAP/TSG101 (AID 485342; calls by dose curve). The method in brief: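 Binding of a FITC-tagged PTAP-motif peptide (50 nM) to the Tsg101 binding domain (10 uM) is monitored by fluorescence polarization. Compounds are pin-delivered before peptide addition, and incubation runs 20 min at room temperature.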

A short description of test [7]: qHTS Validation Assay to Find Inhibitors of Chronic Active B-Cell Receptor Signaling (AID 485345; active means well fitted curve in the direction sought with a large enough effect in the main read-out, with a control signal flat, not every such curve was filed as active). A digest of the protocol:
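Read-out: ratio of filter-corrected green (IkappaBalpha fusion) to red (native) luciferase signal in doxycycline-induced TMD8 cells after 4 h at 37C. Titration spanned 46 uM–3 nM; Data were normalised to basal cells and 10 uM MG-132 wells.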

Test [8] addresses Beta-2 adrenergic receptor (Homo sapiens) (UniProt P07550). As to the kind of experiment: qHTS validation assay of beta-arrestin-biased ligands of beta2-adrenergic receptor (AID 485366). A digest of the protocol:
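Values derive from curve-fitted %Activity of a luminescent beta-arrestin recruitment reporter; compounds tested up to 46 microM on Tango cells for 18 hr at 37 degrees C, 5% CO2.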

The nature of test [9]: Quantitative high throughput screen for delayed death inhibitors of the malarial parasite plastid, 96 hour incubation (AID 488745).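 Further: luciferase-expressing P. falciparum in erythrocytes at 2% hematocrit and 0.1% parasitemia; series mostly up to about 29 µM; nearly all actives have a fitted effect of over 70% in size.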 A digest of the protocol:
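Infected erythrocytes were added to compound in Albumax-supplemented RPMI 1640 at 0.1% parasitemia and 2% hematocrit (final), incubated 96 h at 37 C under 5% CO2, then luciferase reagent was added and luminescence measured.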

Test [10] in a line: Quantitative high throughput screen for delayed death inhibitors of the malarial parasite plastid, 48 hour incubation (AID 488752). Further: nearly all actives have a fitted effect of over 65% in size. A digest of the protocol: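 Readout is firefly luciferase luminescence from a reporter integrated into the parasite genome, with lower signal taken as inhibited growth. Infected red cells (0.1% parasitemia, 2% hematocrit final) are cultured with compound for one 48 h cycle at 37 C.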

Test [11] deals with Thioredoxin reductase 1, cytoplasmic (Rattus norvegicus) (UniProt O89049). As to the kind of experiment: qHTS Assay for Substrates of Mammalian Selenoprotein Thioredoxin Reductase 1 (TrxR1) (AID 488772).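 Further: NADPH fluorescence in the first read after selenite addition and not the 8 min delta; series mostly up to about 57 µM; a drop in NADPH fluorescence below the no-compound background marks a TrxR1 substrate.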 The method in brief:
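Quantitative HTS in Tris-HCl buffer at pH 7.5 with EDTA and Tween-20, using rat TrxR1, 400 uM NADPH and 400 uM selenite (final). A fall in initial NADPH fluorescence relative to background marked substrate behaviour.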

For test [12] the target is unchanged. As to the kind of experiment: qHTS Assay for Inhibitors of Mammalian Selenoprotein Thioredoxin Reductase 1 (TrxR1) (AID 488773).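 Further: drop in NADPH fluorescence over an 8 min run after selenite addition; series mostly up to about 57 µM; nearly all actives have a fitted effect of over 40% in size.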 The following applies: Potency: inhibition. The method in brief:
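Steps: enzyme (90 nM) plus NADPH (400 uM final), 5 min at ~22 deg C; compound added, 15 min; selenite (400 uM final) added; fluorescence followed for 8 min. Concentration-response curves derived from the normalized delta values.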

In test [13] the target is M-phase phosphoprotein 8 (Homo sapiens) (UniProt Q99549). As to the kind of experiment: qHTS Validation Assay for Inhibitors for MPP8 Chromodomain Interactions with Methylated Histone Tails (AID 488949). Further: nearly all actives have a fitted effect of over 55% in size. Further: potency means the concentration at half of the fitted maximal effect. A digest of the protocol:
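50 nM MPP8 + 50 nM b-H3K9me3 peptide, PBS pH 7.4/0.01% Tween-20, 30 min RT; + cpd 30 min RT; + AlphaScreen donor/Ni-chelate acceptor beads 10 ug/mL final, 30 min dark; luminescence read.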

Test [14] has as its target Methanococcus maripaludis chaperonin (MmCpn) (UniProt Q6LX38). The test is described as follows: High-Throughput Screening for Modulators of Cytosolic Chaperonin Activity: MmCpn Primary Screen (AID 488978).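 Further: 50 nM MmCpn enzyme hydrolysing 30 µM ATP at 37 °C.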 A digest of the protocol: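 Steps: chaperonin 50 nM final; add compound, 5 min RT; start with ATP, 30 uM final; hold 10 min at 37C; add ADP Transcreener HTRF reagent, 5 min; read ex 320, em 590 and 665 nm.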

A short description of test [15]: High Content Imaging Cell-Based qHTS for Inhibitors of the mTORC1 Signaling Pathway in MEF Cells (AID 2667).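 Further: Tsc2-/- p53-/- MEFs stably re-expressing wild-type Tsc2 exposed 24 h; series mostly up to about 38 µM.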 The method in brief: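 Immunofluorescence for rpS6 phosphorylation in MEFs of Tsc2-/-, p53-/- background rescued with WT Tsc2. Compound exposure lasted 24 hrs. Inhibition was scored against rapamycin-treated control wells.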
The target of test [16] is Flap endonuclease 1 (Homo sapiens) (UniProt P39748). As to the kind of experiment: qHTS Validation Assay for the Inhibitors of Human Flap endonuclease 1 (FEN1) (AID 488816). A digest of the protocol: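 Readings taken at 0 and 15 min after starting the reaction with 50 nM (final) substrate supplied the signal. Compounds had first sat with 10 nM FEN1 reagent for 15 min at room temperature. Values come from Hill-equation concentration-response fits.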

Test [17] addresses Chromobox protein homolog 1 (Homo sapiens) (UniProt P83916). As to the kind of experiment: qHTS Validation Assay for Inhibitors of HP1-beta Chromodomain Interactions with Methylated Histone Tails (AID 488953). Further: nearly all actives have a fitted effect of over 50% in size. Further: potency means the concentration at half of the fitted maximal effect. A digest of the protocol:
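50 nM HP1-beta + 50 nM biotin-H3(1-18)K9me3, PBS pH 7.4, 0.01% Tween-20, 30 min RT; compound added, 30 min RT; AlphaScreen beads 10 ug/mL final, 30 min dark; luminescence read.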

For test [18], the target named is ATP-dependent 6-phosphofructokinase (Trypanosoma brucei brucei) (UniProt O15648). The test is described as follows: qHTS Validation Assay to Find Inhibitors of T. brucei phosphofructokinase (AID 485368). The method in brief: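 Enzyme reaction in triethanolamine buffer pH 8.0 with 5 mM MgCl2, 0.01% Tween20 and 0.1% BSA; PFK 1.25 nM, F6P 0.5 mM, ATP 0.1 mM, 45 min RT. ADP quantified by ADP-Glo.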

Test [19] can be described thus: High Content Imaging Cell-Based qHTS for Inhibitors of the mTORC1 Signaling Pathway in MEF (Tsc2-/-, p53-/-) Cells (AID 2666).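 Further: percent of cells scored positive for phospho-rpS6 Ser235/236 immunostaining by imaging.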 The method in brief:
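Cells were plated, dosed with compound after 24 hrs, and incubated another 24 hrs at 37 degree Celsius. Fixed cells were immunostained for phospho-rpS6 Ser235/236 and counterstained, and the normalized signal was scored as % active cells against rapamycin and DMSO controls.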

Records with an inconclusive call do not appear. Some structures have more than one record in an assay (separate samples or runs), and their calls can disagree. Activity calls are given as the source filed them. Unless noted, the call rests on the fitted dose curve; in most records, active means well fitted curve in the direction sought with a large enough effect; inconclusive means small, poorly fitted or top-dose-only effect, or another doubt; inactive means no such curve, though single readings can be large; an effect the other way counts as inactive or inconclusive.

Sequence of Flap endonuclease 1 (Homo sapiens) (P39748 whole entry, looked up): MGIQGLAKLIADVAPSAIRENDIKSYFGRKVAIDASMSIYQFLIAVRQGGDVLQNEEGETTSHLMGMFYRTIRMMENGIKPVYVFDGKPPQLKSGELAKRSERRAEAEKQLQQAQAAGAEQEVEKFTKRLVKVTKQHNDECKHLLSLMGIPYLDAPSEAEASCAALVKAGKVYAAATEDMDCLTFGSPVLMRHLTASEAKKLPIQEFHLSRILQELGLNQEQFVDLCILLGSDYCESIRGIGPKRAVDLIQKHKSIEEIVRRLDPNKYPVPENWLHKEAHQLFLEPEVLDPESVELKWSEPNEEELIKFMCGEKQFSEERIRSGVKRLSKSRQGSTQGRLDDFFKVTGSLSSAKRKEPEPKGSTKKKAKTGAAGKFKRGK
Sequence of DNA polymerase III PolC-type (Bacillus subtilis (strain 168)) (P13267 whole entry, looked up): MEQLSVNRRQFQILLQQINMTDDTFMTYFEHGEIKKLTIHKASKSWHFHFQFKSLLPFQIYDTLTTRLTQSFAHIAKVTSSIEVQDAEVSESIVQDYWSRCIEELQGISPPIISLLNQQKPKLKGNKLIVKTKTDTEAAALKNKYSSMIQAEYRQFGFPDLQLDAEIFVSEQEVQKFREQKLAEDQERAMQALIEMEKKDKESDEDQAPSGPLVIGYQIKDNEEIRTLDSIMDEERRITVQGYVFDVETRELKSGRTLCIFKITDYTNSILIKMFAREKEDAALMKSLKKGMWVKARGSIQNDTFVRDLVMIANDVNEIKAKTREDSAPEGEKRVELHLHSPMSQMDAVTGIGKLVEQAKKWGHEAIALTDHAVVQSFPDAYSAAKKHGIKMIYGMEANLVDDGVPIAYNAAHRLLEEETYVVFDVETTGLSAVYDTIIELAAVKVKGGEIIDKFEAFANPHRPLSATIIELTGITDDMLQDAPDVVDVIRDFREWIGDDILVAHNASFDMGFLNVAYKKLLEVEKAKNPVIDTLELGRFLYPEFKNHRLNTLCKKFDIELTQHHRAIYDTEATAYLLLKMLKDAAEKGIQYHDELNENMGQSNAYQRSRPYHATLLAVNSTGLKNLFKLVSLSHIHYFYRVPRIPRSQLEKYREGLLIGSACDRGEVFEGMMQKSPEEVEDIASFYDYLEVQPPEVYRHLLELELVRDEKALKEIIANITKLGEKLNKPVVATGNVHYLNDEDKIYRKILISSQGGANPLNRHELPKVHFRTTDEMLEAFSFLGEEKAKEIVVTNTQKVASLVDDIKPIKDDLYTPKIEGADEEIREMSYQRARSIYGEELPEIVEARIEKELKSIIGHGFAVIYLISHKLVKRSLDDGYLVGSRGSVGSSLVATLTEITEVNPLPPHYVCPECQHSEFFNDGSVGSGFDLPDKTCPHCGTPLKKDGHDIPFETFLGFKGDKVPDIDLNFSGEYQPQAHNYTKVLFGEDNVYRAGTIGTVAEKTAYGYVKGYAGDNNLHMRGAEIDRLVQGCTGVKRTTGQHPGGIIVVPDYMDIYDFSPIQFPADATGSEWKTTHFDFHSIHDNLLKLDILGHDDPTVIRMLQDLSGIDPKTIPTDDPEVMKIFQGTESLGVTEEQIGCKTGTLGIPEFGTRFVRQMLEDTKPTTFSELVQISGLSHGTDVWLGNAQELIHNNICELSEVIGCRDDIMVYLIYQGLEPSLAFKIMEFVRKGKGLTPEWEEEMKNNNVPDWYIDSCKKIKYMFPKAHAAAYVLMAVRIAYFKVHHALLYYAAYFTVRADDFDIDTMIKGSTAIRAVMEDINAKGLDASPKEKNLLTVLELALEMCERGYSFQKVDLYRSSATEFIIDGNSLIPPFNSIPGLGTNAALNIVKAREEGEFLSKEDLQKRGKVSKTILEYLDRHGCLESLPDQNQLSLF
Sequence of ATP-dependent 6-phosphofructokinase (Trypanosoma brucei brucei) (O15648 whole entry, looked up): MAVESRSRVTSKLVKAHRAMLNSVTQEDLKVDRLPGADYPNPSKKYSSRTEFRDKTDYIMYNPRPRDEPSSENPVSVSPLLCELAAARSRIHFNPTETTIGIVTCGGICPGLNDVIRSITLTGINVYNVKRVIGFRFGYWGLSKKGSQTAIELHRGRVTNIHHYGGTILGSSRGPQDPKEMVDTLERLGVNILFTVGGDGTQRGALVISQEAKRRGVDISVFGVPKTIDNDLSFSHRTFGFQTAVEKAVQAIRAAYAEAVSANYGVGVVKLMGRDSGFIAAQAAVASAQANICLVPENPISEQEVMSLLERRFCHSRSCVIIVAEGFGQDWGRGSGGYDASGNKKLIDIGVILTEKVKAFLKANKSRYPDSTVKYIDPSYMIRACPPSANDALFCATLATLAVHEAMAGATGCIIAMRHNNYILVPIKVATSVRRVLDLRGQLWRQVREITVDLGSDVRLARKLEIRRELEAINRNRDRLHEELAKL
Sequence of Thioredoxin reductase 1, cytoplasmic (Rattus norvegicus) (O89049 whole entry, looked up): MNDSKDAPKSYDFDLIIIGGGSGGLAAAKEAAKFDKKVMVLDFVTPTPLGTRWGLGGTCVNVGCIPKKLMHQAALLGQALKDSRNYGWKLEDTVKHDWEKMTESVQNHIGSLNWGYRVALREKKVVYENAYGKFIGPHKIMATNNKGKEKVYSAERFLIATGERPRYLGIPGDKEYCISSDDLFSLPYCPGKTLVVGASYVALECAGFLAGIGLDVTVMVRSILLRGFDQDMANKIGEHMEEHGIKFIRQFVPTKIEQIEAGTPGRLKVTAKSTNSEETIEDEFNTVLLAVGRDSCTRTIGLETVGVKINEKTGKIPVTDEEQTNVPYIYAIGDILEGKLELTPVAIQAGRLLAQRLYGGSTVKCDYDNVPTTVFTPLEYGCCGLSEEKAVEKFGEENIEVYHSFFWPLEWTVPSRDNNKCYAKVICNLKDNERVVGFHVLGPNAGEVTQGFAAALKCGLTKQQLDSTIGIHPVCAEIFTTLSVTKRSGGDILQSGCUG
Sequence of Chromobox protein homolog 1 (Homo sapiens) (P83916 whole entry, looked up): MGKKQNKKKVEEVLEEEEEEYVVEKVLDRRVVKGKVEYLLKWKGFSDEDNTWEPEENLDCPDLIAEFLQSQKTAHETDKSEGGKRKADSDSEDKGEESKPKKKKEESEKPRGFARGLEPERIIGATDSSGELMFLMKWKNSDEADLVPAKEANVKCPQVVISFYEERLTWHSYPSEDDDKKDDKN
Sequence of Beta-2 adrenergic receptor (Homo sapiens) (P07550 whole entry, looked up): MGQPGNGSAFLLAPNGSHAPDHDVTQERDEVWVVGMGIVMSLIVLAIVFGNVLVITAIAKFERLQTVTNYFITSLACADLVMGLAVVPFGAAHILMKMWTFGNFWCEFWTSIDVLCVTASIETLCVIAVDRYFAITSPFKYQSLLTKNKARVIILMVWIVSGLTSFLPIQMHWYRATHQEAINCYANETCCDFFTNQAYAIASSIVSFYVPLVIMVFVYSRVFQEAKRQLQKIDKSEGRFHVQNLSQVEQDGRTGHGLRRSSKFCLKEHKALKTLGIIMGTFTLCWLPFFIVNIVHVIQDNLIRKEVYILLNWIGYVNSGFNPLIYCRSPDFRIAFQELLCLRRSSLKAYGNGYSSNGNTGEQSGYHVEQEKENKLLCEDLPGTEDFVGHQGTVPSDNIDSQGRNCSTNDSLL
Sequence of Ubiquitin carboxyl-terminal hydrolase 2 (Homo sapiens) (O75604 whole entry, looked up): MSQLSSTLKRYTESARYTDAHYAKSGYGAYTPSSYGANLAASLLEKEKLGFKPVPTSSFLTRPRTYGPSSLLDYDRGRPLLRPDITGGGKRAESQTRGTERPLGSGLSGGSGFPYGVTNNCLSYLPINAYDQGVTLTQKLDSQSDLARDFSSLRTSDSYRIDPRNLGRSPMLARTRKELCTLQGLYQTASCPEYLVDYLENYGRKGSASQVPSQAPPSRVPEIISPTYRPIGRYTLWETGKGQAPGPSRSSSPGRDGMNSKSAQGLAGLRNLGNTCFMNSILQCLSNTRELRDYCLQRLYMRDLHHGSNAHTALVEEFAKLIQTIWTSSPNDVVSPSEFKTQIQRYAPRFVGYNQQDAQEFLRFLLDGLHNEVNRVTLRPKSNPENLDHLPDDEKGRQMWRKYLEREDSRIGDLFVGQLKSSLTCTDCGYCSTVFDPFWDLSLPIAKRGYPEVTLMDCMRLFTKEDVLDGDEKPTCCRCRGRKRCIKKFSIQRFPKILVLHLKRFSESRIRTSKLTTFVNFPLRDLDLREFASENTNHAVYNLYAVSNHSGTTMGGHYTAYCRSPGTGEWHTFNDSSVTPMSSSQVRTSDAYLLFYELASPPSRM
Sequence of Tumor susceptibility gene 101 protein (Homo sapiens) (Q99816 whole entry, looked up, the tested form may be a part): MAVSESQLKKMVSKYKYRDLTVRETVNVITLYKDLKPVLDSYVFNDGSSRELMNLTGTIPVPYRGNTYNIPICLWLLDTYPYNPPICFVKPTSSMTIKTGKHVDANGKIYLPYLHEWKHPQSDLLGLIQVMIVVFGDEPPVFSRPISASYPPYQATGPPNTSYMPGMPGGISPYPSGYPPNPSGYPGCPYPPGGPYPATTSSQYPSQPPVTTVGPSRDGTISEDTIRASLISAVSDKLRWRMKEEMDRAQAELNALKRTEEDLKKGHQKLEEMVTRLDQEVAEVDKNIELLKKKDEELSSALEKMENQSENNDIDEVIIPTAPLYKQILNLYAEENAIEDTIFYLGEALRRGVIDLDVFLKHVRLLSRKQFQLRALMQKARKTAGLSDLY
Sequence of Methanococcus maripaludis chaperonin (MmCpn) (Q6LX38 1-543): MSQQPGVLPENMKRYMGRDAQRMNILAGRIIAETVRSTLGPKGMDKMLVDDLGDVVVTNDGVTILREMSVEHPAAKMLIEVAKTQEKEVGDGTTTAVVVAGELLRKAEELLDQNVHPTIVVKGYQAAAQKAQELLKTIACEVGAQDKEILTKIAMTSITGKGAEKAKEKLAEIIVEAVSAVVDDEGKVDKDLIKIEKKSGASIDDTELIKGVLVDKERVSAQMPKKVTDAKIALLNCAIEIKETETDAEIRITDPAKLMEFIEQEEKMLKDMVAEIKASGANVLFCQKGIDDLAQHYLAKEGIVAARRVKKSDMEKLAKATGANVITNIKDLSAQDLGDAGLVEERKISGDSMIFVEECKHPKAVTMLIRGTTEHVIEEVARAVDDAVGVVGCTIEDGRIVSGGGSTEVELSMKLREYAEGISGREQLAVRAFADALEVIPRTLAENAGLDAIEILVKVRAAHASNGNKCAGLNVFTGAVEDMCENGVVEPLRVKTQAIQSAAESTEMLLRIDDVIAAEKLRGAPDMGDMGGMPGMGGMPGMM

For the compound `C=CCn1c(=O)c2c(nc(-c3ccc(S(=O)(=O)O)cc3)n2C)n(C)c1=O`, the call in [1], in test [6], in test [7], in test [8], in test [11] and in test [14] was inactive. For the same compound, the Potency result in test [2], in test [3], in test [4], in [5], in test [9] and in test [10] was “inactive” throughout. Besides, the Potency result in [12] and in [13] was “inactive” throughout.
On to `NC1(C(=O)O)CC1`, for which the compound was called inactive in test [1], in [6], in test [7], in test [11] and in [14]. Also, the Potency entry in test [15], in test [2], in test [3], in test [4], in [5] and in test [9] was “inactive” each time. Moreover, the Potency result in test [10], in test [12], in test [16], in test [13] and in test [17] was “inactive” each time.
Take `CCCC(=O)NCCc1c2n(c3ccc(OC)cc13)CCCc1ccccc1-2`: the call in test [1], in test [6], in [8] and in [14] was inactive. The Potency entry in test [15], in [2], in test [4], in [5], in [18] and in [10] was “inactive” each time. Further, the Potency result in [12] and in test [16] was “inactive” throughout. Moreover, the Potency in [13] was 28.2 µM (active); in test [17], 35.5 µM (active).
Consider `[N-]=[N+]=Nc1ccc(C(=O)CSC[C@H](NC(=O)CC[C@H](N)C(=O)O)C(=O)NCC(=O)O)cc1`, for which the compound was classed as inactive in test [1], in test [6], in [7], in test [8] and in test [14]. In addition, the Potency result in test [2], in [9], in test [10], in test [12] and in [16] was “inactive” in each case. Also, the Potency in test [13] is 35.5 µM (active) and inactive; in [17] it was 39.8 µM (active).
Turning to `CC1C(=O)N(C)C(=O)c2nc[nH]c21` (stereo not drawn), the Potency result in test [19], in test [15], in test [2], in test [3], in test [4] and in test [5] was “inactive” throughout. Further, the Potency entry in test [18], in test [9], in test [10], in test [12], in test [16] and in test [13] was “inactive” each time. The Potency entry in test [17] was “inactive”. Moreover, the compound was classed as inactive in [6], in test [8], in test [11] and in test [14].
Take `CC(C)NC[C@H](O)COc1ccc(CC(N)=O)cc1`: the Potency result in test [19], in test [15], in test [2], in test [3], in [4] and in test [5] was “inactive” in each case. Also, the Potency result in test [18], in test [9], in [10], in test [12] and in test [17] was “inactive” each time. Besides, the outcome in test [6], in [7], in [11] and in test [14] was inactive.

Values taken from PubChem BioAssay (NCATS).
